Where “and” joins values, the source holds several entries; their conditions need not be identical. Equal values may be shown once. Inconclusive results are not listed. More than one record can exist for a structure, and the calls need not agree. Calls of active or inactive are those of the source. The calls were made as follows, unless noted: active = hit-call score of the fitted dose curve at least 0.9, where 1 is the maximum; inconclusive = response in the unintended direction; inactive = score below 0.9.
Legend:
[1] = molecular target: Retinoic acid receptor alpha (Homo sapiens) (UniProt P10276); experiment: ATG_DR5_RAR_CIS: Attagene CIS-FACTORIAL HepG2 Assay for human Retinoic Acid Receptor Alpha (RARE), DR5 submotif (AID 2282934; active = hit-call score of the fitted dose curve at least 0.9, where 1 is the maximum; inactive = score below 0.9); settings: HepG2 Attagene cis-factorial RARE DR5 reporter, mRNA; actives raise or lower the signal
Outline: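 Endpoint fitted in both directions relative to DMSO as negative control. It reflects DR5 cis-element reporter mRNA induction in transiently transfected HepG2 cells, measured 24 h after dosing through RT-PCR and fluorescent capillary electrophoresis.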

[2] = ATG_VDRE_CIS: Attagene CIS-FACTORIAL HepG2 Assay for human Vitamin D Receptor Element (VDRE) (AID 2282968; active = hit-call score of the fitted dose curve at least 0.9, where 1 is the maximum; inactive = score below 0.9); settings: HepG2 VDRE cis-reporter transcription, actives raise or lower the signal
Outline: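 Steps: transfect HepG2 with multiple reporter transcription units; dose chemicals 24 h; isolate RNA; RT-PCR; label with 6-FAM primer extension; HpaI digest; capillary electrophoresis. Curves fitted both directions against DMSO.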

[3] = molecular target: Steroid hormone receptor ERR1 (Homo sapiens) (UniProt P11474); experiment: ATG_ERRa_TRANS: Attagene TRANS-FACTORIAL HepG2 Assay for human Estrogen-Related Receptor alpha (ERRa) (AID 2282971); settings: HepG2 Attagene TRANS reporter, ERRa transactivation
Outline: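 Reporter transcripts from ERRa-Gal4 chimera activity measured in transiently transfected human HepG2 cells 24 hours after dosing, using RT-PCR with 6-FAM primer extension, HpaI digestion and capillary electrophoresis; DMSO is baseline.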

[4] = ATG_M_19_TRANS: Attagene TRANS-FACTORIAL HepG2 Assay for M19 Transcription Factor (Internal Marker) (AID 2282974); settings: HepG2 Attagene TRANS-FACTORIAL M19 internal marker reporter
Outline: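 Cells: human HepG2, transiently transfected with multiplexed reporter transcription units. Exposure: 24 h. Detection: RT-PCR of reporter mRNA with capillary electrophoresis. Analysis: gain-of-signal vs DMSO.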

[5] = molecular target: human RAR-related Orphan Receptor beta (RORb), RORB (gene 6096) (UniProt Q92753); experiment: ATG_RORb_TRANS: Attagene TRANS-FACTORIAL HepG2 Assay for human RAR-related Orphan Receptor beta (RORb) (AID 2283010)
Outline: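 Read-out is reporter mRNA induction, quantified by RT-PCR with fluorescent capillary electrophoresis, 24 h post-dose in transiently transfected HepG2 expressing exogenous NR-Gal4 chimera. Activity fitted upward versus DMSO.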

[6] = molecular target: human Vitamin D Receptor (VDR), VDR (gene 7421) (UniProt P11473); experiment: ATG_VDR_TRANS: Attagene TRANS-FACTORIAL HepG2 Assay for human Vitamin D Receptor (VDR) (AID 2283022)
Outline: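 Transactivation by an exogenous VDR-Gal4 chimera in transiently transfected HepG2 cells was measured as reporter transcript level 24 hours after chemical treatment. RT-PCR products were analysed by capillary electrophoresis and fitted in the positive direction relative to DMSO.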

[7] = molecular target: Peroxisome proliferator-activated receptor gamma (Homo sapiens) (UniProt P37231); experiment: OT_PPARg_PPARgSRC1_1440: Odyssey Thera (OT) 24-hour Protein-Complementation Assay for Peroxisome Proliferator-activated Receptor Gamma/ SRC-1 Co-activator (AID 2283388);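 also: nuclear to cytoplasmic ratio of reconstituted Venus YFP fluorescence in fixed imaged cells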
Outline: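 Readout is the 488 nm N/C fluorescence ratio from fixed, Draq5-stained HEK293T cells after 24 h compound exposure. Cells carried transiently transfected PPARg and SRC-1 fused to Venus fragments, transfected 48 h before treatment.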

[8] = ATG_GRE_CIS: Attagene CIS-FACTORIAL HepG2 Assay for human Glucocorticoid Response Elements (GRE) (AID 2282947; active = hit-call score of the fitted dose curve at least 0.9, where 1 is the maximum; inactive = score below 0.9); settings: HepG2 GRE cis-reporter, Attagene multiplex mRNA; actives raise or lower the signal
Outline: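 Cells (HepG2) bearing transfected cis-promoter reporter transcription units were treated with chemical for 24 hours. Reporter mRNA was measured via RT-PCR with capillary electrophoresis, and activity was fitted in both directions relative to DMSO.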

[9] = ATG_M_32_TRANS: Attagene TRANS-FACTORIAL HepG2 Assay for M32 Transcription Factor (Internal Marker) (AID 2282984); settings: HepG2 Attagene TRANS M32 internal marker reporter;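 also: transcript level of a background control reporter unit measured by RT-PCR and capillary electrophoresis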
Outline: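 After 24 h dosing of transfected HepG2 cells, total RNA was reverse-transcribed, reporter sequences PCR-amplified, 6-FAM labelled by primer extension and HpaI-digested before capillary electrophoresis. Signal increase over DMSO was fitted.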

[10] = molecular target: Nuclear receptor subfamily 4 group A member 2 (Homo sapiens) (UniProt P43354); experiment: ATG_NURR1_TRANS: Attagene TRANS-FACTORIAL HepG2 Assay for human Nuclear Receptor Related Protein 1 (NURR1) (AID 2282985); settings: HepG2 Attagene TRANS reporter, mRNA readout
Outline: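 Chimeric NR-Gal4 fusion activity measured in HepG2 after 24 h treatment. Reporter transcripts detected by RT-PCR and capillary electrophoresis fluorescence; positive-direction curve fitting against DMSO.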

[11] = molecular target: human Peroxisome Proliferator-activated Receptor delta (PPARd), PPARD (gene 5467) (UniProt Q03181); experiment: ATG_PPARd_TRANS: Attagene TRANS-FACTORIAL HepG2 Assay for human Peroxisome Proliferator-activated Receptor delta (PPARd) (AID 2283002)
Outline: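 Multiplexed trans-activation format: HepG2 liver cells expressing exogenous NR-Gal4 chimeras and GAL4-UAS reporters were exposed for 24 h. Reporter mRNA was detected by RT-PCR with capillary electrophoresis fluorescence; activity fitted as gain of signal relative to DMSO.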

[12] = TOX21_p53_BLA_p2_viability: Viability Assessment in the Tox21 HCT-116 p53 Agonism Beta-lactamase Assay, Phase 2 (AID 2283591);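 also: compound exposure lasted 16 h at 37 °C; actives lower the ATP signal meaning cytotoxicity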
Outline: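 HCT-116 p53-bla cells (4000/well) rested 5 h at 37C, then received compounds in DMSO (217-fold dilution) for 16 h at 37C, 5% CO2. After the CCF4 read, CellTiter-Glo was added; ATP luminescence was read after 30 min at room temperature.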

[13] = molecular target: Cellular tumor antigen p53 (Homo sapiens) (UniProt P04637); experiment: TOX21_p53_BLA_p3_ratio: Tox21 HCT-116 p53 Agonism Beta-lactamase Assay, Ratio, Phase 3 (AID 2283596)
Outline: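 Cells were seeded at 4000/well, rested 5 h at 37C, then dosed with DMSO compound solutions (217-fold dilution) for 16 h. CCF4-AM substrate was loaded for 2 h at room temperature, and the 460/530 nm emission ratio was fitted for gain of signal versus DMSO.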

[14] = molecular target: Cellular tumor antigen p53 (Homo sapiens) (UniProt P04637); experiment: TOX21_p53_BLA_p4_ratio: Tox21 HCT-116 p53 Agonism Beta-lactamase Assay, Ratio, Phase 4 (AID 2283601)
Outline: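 HCT116 cells carrying an inducible beta-lactamase reporter were plated at 4000 cells/well, rested 5 h, then exposed to compounds in DMSO (217-fold dilution) for 16 h at 37C. CCF4-AM substrate was loaded 2 h at room temperature; 460/530 nm emission ratio scored gain-of-signal versus DMSO.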

[15] = TOX21_p53_BLA_p3_viability: Viability Assessment in the Tox21 HCT-116 p53 Agonism Beta-lactamase Assay, Phase 3 (AID 2283593);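 also: cells exposed to compound for 16 h before reading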
Outline: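 HCT-116 cells (4000/well) rested 5 h at 37C, then got DMSO compounds by pin tool (217-fold dilution) for 16 h at 37C, 5% CO2. After the bla read, CellTiter-Glo was added and luminescence read at 30 min, room temperature.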

[16] = TOX21_p53_BLA_p5_viability: Viability Assessment in the Tox21 HCT-116 p53 Agonism Beta-lactamase Assay, Phase 5 (AID 2283600)
Outline: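 Viability came from CellTiter-Glo ATP luminescence, read after 30 min at room temperature. Before this, HCT-116 p53-bla cells (4000/well) had 16 hours of compound exposure at 37C, with DMSO stocks diluted 217-fold on transfer.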

[17] = BSK_3C_uPAR: BioMAP Diversity Plus: 3C Assay for Urokinase-type plasminogen activator receptor (uPAR) Biomarker Activity (AID 2282998; active = hit-call score of the fitted dose curve at least 0.9, where 1 is the maximum; inactive = score below 0.9); settings: BioMAP 3C HUVEC, uPAR biomarker ELISA; actives raise or lower the signal
Outline: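 Values derive from bidirectional curve fitting relative to DMSO, which served as baseline of activity. uPAR was measured by ELISA in human umbilical vein endothelial primary cultures 24 h after compound addition.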

[18] = BSK_4H_Eotaxin3: BioMAP Diversity Plus: 4H Assay for Eotaxin 3 Biomarker Activity (AID 2283000; active = hit-call score of the fitted dose curve at least 0.9, where 1 is the maximum; inactive = score below 0.9); settings: primary human endothelial cells (HUVEC); actives raise or lower the signal
Outline: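 Human umbilical vein endothelial cells (BSK_4H system) dosed with test chemical; Eotaxin-3 (CCL26) measured by ELISA 24 h after dosing. Bidirectional curve fitting relative to DMSO negative control as baseline.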

[19] = molecular target: human Thyroid Receptor alpha (THRa1), THRA (gene 7067) (UniProt P10827); experiment: ATG_THRa1_TRANS: Attagene TRANS-FACTORIAL HepG2 Assay for human Thyroid Receptor alpha (THRa1) (AID 2283014)
Outline: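 Transcripts from GAL4-UAS-driven reporters, measured after 24 h compound exposure by RT-PCR plus capillary electrophoresis of 6-FAM-labeled fragments, were fitted for gain of signal relative to DMSO. Cells: transiently transfected HepG2 expressing NR-Gal4 chimeras.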

[20] = TOX21_p53_BLA_p4_viability: Viability Assessment in the Tox21 HCT-116 p53 Agonism Beta-lactamase Assay, Phase 4 (AID 2283597);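 also: hits lower the luminescence signal meaning cytotoxicity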
Outline: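 Cytotoxicity as reduced cellular ATP (CellTiter-Glo luminescence, 30 min room temperature), measured in the same wells following the CCF4 FRET p53 reading. Human HCT-116 cells received compounds in DMSO (217-fold dilution) for 16 h.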

Measured: AC50

Chain of Cellular tumor antigen p53 (Homo sapiens) (P04637 whole entry, looked up): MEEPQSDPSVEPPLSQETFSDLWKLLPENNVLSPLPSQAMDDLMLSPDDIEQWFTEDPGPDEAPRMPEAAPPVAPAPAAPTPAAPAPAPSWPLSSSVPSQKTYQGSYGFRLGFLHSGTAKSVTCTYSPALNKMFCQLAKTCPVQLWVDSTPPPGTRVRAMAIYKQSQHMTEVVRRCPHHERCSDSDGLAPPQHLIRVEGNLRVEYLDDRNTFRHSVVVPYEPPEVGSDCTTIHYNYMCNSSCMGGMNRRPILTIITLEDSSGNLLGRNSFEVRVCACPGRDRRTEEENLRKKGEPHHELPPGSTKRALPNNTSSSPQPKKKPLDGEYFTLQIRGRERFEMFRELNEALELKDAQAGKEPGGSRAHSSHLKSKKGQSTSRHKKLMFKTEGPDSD
Chain of Nuclear receptor subfamily 4 group A member 2 (Homo sapiens) (P43354 whole entry, looked up, the tested form may be a part): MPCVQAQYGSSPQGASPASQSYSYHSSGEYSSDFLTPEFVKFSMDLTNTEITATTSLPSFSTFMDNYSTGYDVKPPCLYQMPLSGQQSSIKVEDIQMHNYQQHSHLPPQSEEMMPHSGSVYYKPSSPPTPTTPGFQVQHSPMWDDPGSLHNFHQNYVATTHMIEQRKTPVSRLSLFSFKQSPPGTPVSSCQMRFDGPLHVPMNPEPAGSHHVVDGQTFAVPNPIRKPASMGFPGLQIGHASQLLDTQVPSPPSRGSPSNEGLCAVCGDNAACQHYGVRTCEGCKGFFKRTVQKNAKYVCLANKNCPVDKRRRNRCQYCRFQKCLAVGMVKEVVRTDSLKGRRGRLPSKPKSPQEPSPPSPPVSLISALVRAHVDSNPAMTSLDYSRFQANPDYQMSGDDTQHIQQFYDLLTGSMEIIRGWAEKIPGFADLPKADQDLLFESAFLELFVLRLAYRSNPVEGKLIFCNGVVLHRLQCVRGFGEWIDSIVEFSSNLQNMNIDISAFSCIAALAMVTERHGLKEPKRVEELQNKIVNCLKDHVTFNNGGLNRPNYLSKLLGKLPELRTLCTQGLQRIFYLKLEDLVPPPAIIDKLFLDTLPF
Chain of human RAR-related Orphan Receptor beta (RORb), RORB (gene 6096) (Q92753 whole entry, looked up, the tested form may be a part): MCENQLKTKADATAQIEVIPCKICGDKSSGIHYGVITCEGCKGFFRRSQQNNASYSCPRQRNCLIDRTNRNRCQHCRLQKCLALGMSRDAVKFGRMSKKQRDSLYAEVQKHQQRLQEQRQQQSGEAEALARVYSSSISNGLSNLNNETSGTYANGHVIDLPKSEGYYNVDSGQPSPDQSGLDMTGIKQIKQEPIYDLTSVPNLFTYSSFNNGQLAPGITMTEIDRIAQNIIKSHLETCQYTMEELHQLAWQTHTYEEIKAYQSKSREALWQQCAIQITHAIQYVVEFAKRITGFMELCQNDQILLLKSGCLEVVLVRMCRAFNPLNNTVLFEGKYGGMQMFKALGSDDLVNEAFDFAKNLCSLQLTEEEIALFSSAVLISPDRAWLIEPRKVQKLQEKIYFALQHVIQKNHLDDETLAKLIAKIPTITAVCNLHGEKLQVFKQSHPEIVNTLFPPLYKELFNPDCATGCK
Chain of Steroid hormone receptor ERR1 (Homo sapiens) (P11474 whole entry, looked up, the tested form may be a part): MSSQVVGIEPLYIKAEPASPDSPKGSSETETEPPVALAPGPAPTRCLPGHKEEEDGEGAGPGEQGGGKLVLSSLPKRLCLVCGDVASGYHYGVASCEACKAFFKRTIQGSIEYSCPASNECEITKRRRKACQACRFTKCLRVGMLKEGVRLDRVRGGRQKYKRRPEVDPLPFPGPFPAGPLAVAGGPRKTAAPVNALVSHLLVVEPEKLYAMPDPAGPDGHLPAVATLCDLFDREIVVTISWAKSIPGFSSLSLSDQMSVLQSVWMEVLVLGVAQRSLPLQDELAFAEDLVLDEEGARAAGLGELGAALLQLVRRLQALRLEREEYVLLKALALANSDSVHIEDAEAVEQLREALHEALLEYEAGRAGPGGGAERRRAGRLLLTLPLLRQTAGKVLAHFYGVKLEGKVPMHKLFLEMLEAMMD
Chain of human Thyroid Receptor alpha (THRa1), THRA (gene 7067) (P10827 whole entry, looked up, the tested form may be a part): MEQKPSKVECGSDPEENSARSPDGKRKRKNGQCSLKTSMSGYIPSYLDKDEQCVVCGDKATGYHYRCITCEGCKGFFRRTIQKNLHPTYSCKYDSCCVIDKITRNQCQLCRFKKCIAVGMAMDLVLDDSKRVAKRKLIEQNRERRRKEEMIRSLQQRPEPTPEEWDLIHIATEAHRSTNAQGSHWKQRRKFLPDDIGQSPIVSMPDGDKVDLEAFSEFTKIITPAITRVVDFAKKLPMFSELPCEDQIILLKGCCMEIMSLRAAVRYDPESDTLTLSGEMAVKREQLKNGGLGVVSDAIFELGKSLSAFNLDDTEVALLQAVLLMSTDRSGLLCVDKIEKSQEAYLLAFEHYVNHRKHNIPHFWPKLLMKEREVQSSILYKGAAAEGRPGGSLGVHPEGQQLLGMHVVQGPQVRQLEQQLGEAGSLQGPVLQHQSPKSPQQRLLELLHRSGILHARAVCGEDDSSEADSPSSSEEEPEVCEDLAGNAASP
Chain of Retinoic acid receptor alpha (Homo sapiens) (P10276 whole entry, looked up): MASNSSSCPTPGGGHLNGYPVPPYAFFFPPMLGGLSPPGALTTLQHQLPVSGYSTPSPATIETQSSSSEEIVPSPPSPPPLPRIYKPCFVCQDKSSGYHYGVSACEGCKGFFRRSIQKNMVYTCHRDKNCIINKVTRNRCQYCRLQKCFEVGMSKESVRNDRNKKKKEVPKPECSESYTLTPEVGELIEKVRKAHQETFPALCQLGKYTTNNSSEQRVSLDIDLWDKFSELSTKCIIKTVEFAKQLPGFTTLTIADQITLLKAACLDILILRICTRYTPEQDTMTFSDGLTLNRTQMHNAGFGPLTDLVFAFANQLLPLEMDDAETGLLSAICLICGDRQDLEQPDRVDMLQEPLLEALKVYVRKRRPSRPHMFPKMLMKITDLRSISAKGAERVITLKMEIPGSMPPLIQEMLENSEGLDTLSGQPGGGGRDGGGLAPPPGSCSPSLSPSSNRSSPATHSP
Chain of Peroxisome proliferator-activated receptor gamma (Homo sapiens) (P37231 whole entry, looked up, the tested form may be a part): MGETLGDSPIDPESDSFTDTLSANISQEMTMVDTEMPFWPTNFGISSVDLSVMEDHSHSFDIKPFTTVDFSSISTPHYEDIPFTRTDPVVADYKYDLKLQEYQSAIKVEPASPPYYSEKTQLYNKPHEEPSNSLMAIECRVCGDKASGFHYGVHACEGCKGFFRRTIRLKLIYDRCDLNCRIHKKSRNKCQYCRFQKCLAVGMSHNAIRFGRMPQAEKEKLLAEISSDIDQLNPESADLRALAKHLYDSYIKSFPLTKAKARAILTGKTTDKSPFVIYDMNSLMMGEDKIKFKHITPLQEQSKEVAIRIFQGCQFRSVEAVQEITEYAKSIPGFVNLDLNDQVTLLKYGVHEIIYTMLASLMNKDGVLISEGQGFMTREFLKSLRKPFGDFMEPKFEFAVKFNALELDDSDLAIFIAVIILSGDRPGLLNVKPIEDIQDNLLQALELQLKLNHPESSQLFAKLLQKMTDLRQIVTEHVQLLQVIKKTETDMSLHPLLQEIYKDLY
Chain of human Vitamin D Receptor (VDR), VDR (gene 7421) (P11473 whole entry, looked up, the tested form may be a part): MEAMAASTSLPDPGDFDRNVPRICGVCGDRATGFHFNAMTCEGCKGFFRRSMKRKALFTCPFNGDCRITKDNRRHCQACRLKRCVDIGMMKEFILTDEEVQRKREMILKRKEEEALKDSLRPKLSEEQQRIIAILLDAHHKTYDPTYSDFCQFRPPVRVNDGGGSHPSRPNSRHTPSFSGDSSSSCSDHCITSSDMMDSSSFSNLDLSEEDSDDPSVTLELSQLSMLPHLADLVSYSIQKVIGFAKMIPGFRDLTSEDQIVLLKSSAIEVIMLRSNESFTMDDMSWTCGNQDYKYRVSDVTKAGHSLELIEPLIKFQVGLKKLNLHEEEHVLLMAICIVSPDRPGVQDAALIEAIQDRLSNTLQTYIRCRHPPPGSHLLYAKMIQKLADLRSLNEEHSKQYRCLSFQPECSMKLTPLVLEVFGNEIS
Chain of human Peroxisome Proliferator-activated Receptor delta (PPARd), PPARD (gene 5467) (Q03181 whole entry, looked up, the tested form may be a part): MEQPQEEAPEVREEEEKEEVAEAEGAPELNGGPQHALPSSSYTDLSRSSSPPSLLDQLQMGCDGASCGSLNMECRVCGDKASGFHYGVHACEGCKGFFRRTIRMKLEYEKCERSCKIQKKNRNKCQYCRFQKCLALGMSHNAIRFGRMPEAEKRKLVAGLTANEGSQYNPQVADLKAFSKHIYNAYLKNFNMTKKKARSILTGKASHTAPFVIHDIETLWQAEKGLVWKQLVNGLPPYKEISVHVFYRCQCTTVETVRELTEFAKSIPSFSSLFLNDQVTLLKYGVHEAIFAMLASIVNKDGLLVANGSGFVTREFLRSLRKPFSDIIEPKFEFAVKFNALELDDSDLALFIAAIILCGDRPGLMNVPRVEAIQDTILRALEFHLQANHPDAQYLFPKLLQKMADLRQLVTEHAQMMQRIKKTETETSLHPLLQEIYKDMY

O=C=Nc1ccccc1
inactive: [1] | [2] | [3] | [4] | [5] | [6] | [7]

C=CC(=O)OCCCCOC(=O)C=C
inactive: [9] | [10] | [11] | [6] | [13] | [14]
active: [8] 70.5 µM | [2] 33.5 µM | [12] 69.5 µM

O=C(CCN1CC1)OCC(CO)(COC(=O)CCN1CC1)COC(=O)CCN1CC1
inactive: [5] | [15] | [13] | [16] | [14]

O=C1C=CC(=O)C=C1
active: [17] 12.8 µM | [18] 20 µM | [15] 72.3 µM and 76.5 µM | [13] 71.3 µM
inactive: [9] | [10] | [17] | [5] | [19] | [12] | [13] | [20] | [16]

O=[N+]([O-])O
inactive: [1] | [8] | [4] | [17] | [18] | [7] | [12] | [15] | [20] | [16]
active: [18] 0.433 µM

C[N+](=O)[O-]
inactive: [8] | [3] | [9] | [11] | [19] | [12] | [20] | [16] | [14]

CN(C)N
inactive: [1] | [9] | [6] | [7] | [15] | [20] | [14]

CNC(=O)Oc1cc(C)c(SC)c(C)c1
inactive: [8] | [10] | [17] | [11] | [5] | [19] | [6]
active: [2] 51.8 µM | [18] 20 µM

Nc1ccc([N+](=O)[O-])cc1N
not listed: [4] | [7] | [8] | [12] | [17] | [18] | [19]
inactive: all other assays above

Cc1ccc(OP(=O)(Oc2ccc(C)cc2)Oc2ccc(C)cc2)cc1 (tested in a mixture with another compound)
active: [2] 2.35 µM
not listed: [3] | [5] | [6] | [9] | [10] | [11] | [15] | [19]
inactive: all other assays above

CC1(C)[C@H](C(=O)O[C@H](C#N)c2cccc(Oc3ccccc3)c2)[C@@H]1C=C(Br)Br
active: [17] 0.0401 µM | [18] 0.3 µM
inactive: [8] | [3] | [4] | [10] | [17] | [18] | [5] | [19] | [7] | [12] | [15] | [13] | [20] | [16] | [14]

CN(N=O)c1ccccc1
inactive: [8] | [2] | [3] | [9] | [5] | [6]

C[N+](C)(C)CC(=O)[O-]
inactive: [10] | [11] | [5] | [19]

CCOC(=O)COc1ccc(Cl)cc1Cl
inactive: [1] | [8] | [9] | [11] | [12] | [15] | [13] | [16]

CCOC(=O)N(C)N=O
inactive: [1] | [2] | [3] | [4] | [9] | [11] | [19] | [12] | [15] | [13] | [16]

S=c1[nH]c2ccccc2[nH]1
inactive: [1] | [3] | [10] | [12] | [15] | [13] | [20] | [16] | [14]

O=C(NC(=O)c1c(F)cccc1F)Nc1ccc(Oc2ccc(C(F)(F)F)cc2Cl)cc1F
not listed: [3] | [5] | [8] | [9] | [10] | [17] | [18]
inactive: all other assays above

CC(=O)C=Cc1ccccc1
inactive: [4] | [10] | [11] | [5] | [6] | [7]

O=C(O)CCl
inactive: [1] | [8] | [2] | [4] | [9] | [5] | [19] | [7]

COCC(=O)N(c1c(C)cccc1C)N1CCOC1=O
inactive: [3] | [4] | [9] | [17] | [18] | [11] | [12] | [15]
active: [2] 65.9 µM

c1ccc(Nc2ccc3ccccc3c2)cc1
inactive: [1] | [8] | [3] | [4] | [9] | [10] | [18] | [11] | [19] | [15] | [13] | [16] | [14]
active: [17] 20 µM | [20] 73.9 µM and 83 µM | [14] 73.5 µM

Reference: PubChem BioAssay (EPA / NIEHS)
